Screens (PubChem BioAssay)
ER stress surv: protection against thapsigargin ER stress killing – CSM14.1 cells, ATP luminescence, primary screen; CSM14.1 thapsigargin ER stress survival; relative survival (cellular ATP), % at 15 µg/mL (by protocol); 48,000 tested, 0.33% active;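 active = survival measured by cellular ATP above 50% at 15 µg/ml in the first screen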;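 note: cell death triggered by about 15 µM thapsigargin; ATP read 24 h after thapsigargin was added; plate controls were thapsigargin with DMSO for no effect and DMSO without thapsigargin for full effect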
* marks the source's active call; other numbers are inactive results. Shown is part of a subset that was picked to be rich in hits.

SMILES	ER stress surv
O=C(N/N=C/c1ccc(-c2cc(C(F)(F)F)ccc2Cl)o1)c1ccncc1	20
CC1(C)C(=O)N(Cc2ccccc2)c2ccccc2N1C(=O)c1ccc(Cl)cc1	4
Cc1ccc(N(Cc2ccc(C(=O)N/N=C/c3cc(Br)c(C)o3)cc2)S(C)(=O)=O)cc1C	80*
COc1ccc(C2CC(=O)C3=C(C2)Nc2ccccc2NC3c2ccc(C(F)(F)F)cc2)cc1 (stereo not drawn)	2
COc1cc2c(cc1NCc1ccc([N+](=O)[O-])cc1)oc1ccccc12	8
Cc1cc(/C=C2\C(=O)NC(=O)N(C)C2=O)c(C)n1-c1ccc(N(C)C)cc1	5
CCOc1ccccc1CN(CCc1ccc2c(c1)OCO2)Cc1cc(OC)ccc1OC	3
CN(C)/C=C1\Cc2ccccc2NC1=C(C#N)C#N	6
O=C(NCC1CCCO1)/C(=C/c1ccc(-c2ccccc2Cl)o1)NC(=O)c1ccccc1 (stereo not drawn)	87*
COc1ccc(OC)c(-c2nc(-c3ccccc3)c(-c3cccs3)[nH]2)c1	7
O=S(=O)(Nc1ccc(O)cc1)c1cc(Cl)ccc1Cl	-2
O=C(Nc1ccc(Cl)c(Cl)c1)c1ccc([N+](=O)[O-])o1	1
O=C(O)COc1ccccc1/C=N/NC(=O)/C(=C\c1ccc2c(c1)OCO2)NC(=O)c1ccccc1	-4
CCOC(=O)/C(=C/C=C/N(C1CCCCC1)C1CCCCC1)C(C)=O	50*
COc1ccc(C2Nc3ccccc3NC3=C2C(=O)CC(c2ccc(OC)c(OC)c2)C3)cc1 (stereo not drawn)	5
COc1ccc(C2Nc3ccc(C(=O)c4ccccc4)cc3NC3=C2C(=O)CCC3)c(OC)c1 (stereo not drawn)	3
CC(NC(=O)c1ccccc1)C12CC3CC(CC(C3)C1)C2 (stereo not drawn)	1
COc1ccc(/C=C/C(=O)Nc2c(C(C)C)cccc2C(C)C)cc1OC	11
Cc1ccccc1C(=O)N1CCN(Cc2ccccc2)CC1	-1
CC/C(O)=C1/C(=O)CC(C)(C)CC1=Nc1ccncc1	2
COc1ccc(Br)cc1CN1CCN(C(=O)c2ccc(-c3ccccc3)cc2)CC1	98*
COc1ccc(-n2c(O)c(C=Nc3ccc(C)cc3)c(=O)[nH]c2=O)cc1	-5
COc1cc(OC)c(OC)cc1CN1CCN(C(=O)c2ccc(-c3ccccc3)cc2)CC1	6
CCOc1ccc(C(=O)Nc2ccc(Cc3ccncc3)cc2)cc1Cl	35
CCN1C(=O)c2cccc3c(NC(=O)c4ccc(S(=O)(=O)N5CCCCCC5)cc4)ccc1c23	96*
SMILES	ER stress surv
CCC(=O)N1c2ccccc2NC2=C(C(=O)CC(c3ccccc3)C2)C1c1cccnc1 (stereo not drawn)	3
CC(C)C(NC(=O)C12CC3CC(CC(C3)C1)C2)C(=O)N/N=C/c1ccccc1C(F)(F)F (stereo not drawn)	4
COc1ccc(C(=O)N2CCN(Cc3cccc(C)c3)CC2)cc1	9
CC(=O)c1cc(C#N)c(SCC(=O)c2ccc(O)c(O)c2)nc1C	-5
COc1ccc(C2CC(=O)C3=C(C2)Nc2ccccc2NC3c2cc(OC)c(OC)cc2Br)cc1 (stereo not drawn)	4
COc1ccc(C2CC(=O)C3=C(C2)Nc2ccccc2NC3c2cccc(C(F)(F)F)c2)cc1OC (stereo not drawn)	135*
COc1ccc(CN2CCN(C(=O)c3ccc(F)cc3)CC2)cc1OCc1ccccc1	53*
CCOc1cc(/C=C2/SC(=S)N(C)C2=O)ccc1OCCOc1ccccc1C	2
COc1cc2c(cc1NCc1ccncc1)oc1ccccc12	93*
O=C1CCCC2=C1C(c1cccs1)Nc1ccc(C(=O)c3ccccc3)cc1N2 (stereo not drawn)	-2
COc1cccc(CN2CCN(C(=O)c3ccc(-c4ccccc4)cc3)CC2)c1	93*
COc1ccc(CN2CCN(C(=O)c3ccc(-c4ccccc4)cc3)CC2)c(OC)c1	129*
COc1ccc(C(=O)N2CCN(Cc3cccc(F)c3)CC2)cc1	5
CC(=O)N/N=C/c1cc(C)n(-c2ccc(Cl)cc2)c1C	-3
CCOc1cc(OCC)cc(C(=O)Nc2ccc(I)cc2Cl)c1	0
O=C1/C(=C/c2ccc(I)o2)SC(=S)N1c1ccc([N+](=O)[O-])cc1	9
CCOc1ccc(Nc2nc(-c3c(C)nc4cc(C)ccn34)cs2)cc1	96*
CCCC(=O)NC(c1ccc(Cl)cc1)c1ccc2cccnc2c1O (stereo not drawn)	11
COc1ccc(C2Nc3ccccc3NC3=C2C(=O)CC(c2ccccc2)C3)cc1OC (stereo not drawn)	7
O=C(CN1CC[n+]2c(-c3cccs3)csc21)c1ccccc1	59*
COc1ccc(OCCCN2CCCC2)cc1	9
COc1ccc2ccccc2c1/C=C(\C#N)C(=O)NCC1CCCO1 (stereo not drawn)	-2
Cc1ccc(-n2[nH]c(=O)c(/C=c3/c(C)c(C#N)c4nc5ccccc5n4c3=O)c2O)cc1C	1
CC(NC(=O)c1ccc(S(=O)(=O)N2CCCCC2)cc1)C12CC3CC(CC(C3)C1)C2 (stereo not drawn)	108*
CC1=C(C(=O)Nc2ccc(Br)cc2)C(c2ccccc2)NC(=S)N1 (stereo not drawn)	-2
SMILES	ER stress surv
CC1=C(C(=O)OCC2CCCO2)C(c2ccc(F)cc2)C2=C(CCCC2=O)N1 (stereo not drawn)	3
C/C(=N\NC(=O)c1cc(-c2ccc3ccccc3c2)n[nH]1)c1cccc([N+](=O)[O-])c1	7
O=C(O)/C=C/C(=O)Nc1ccc(-c2ccc(NC(=O)/C=C/C(=O)O)cc2)cc1	-3
COc1ccc(C(=O)N/C(=C\c2ccc(Cl)cc2)C(=O)NCC2CCCO2)cc1 (stereo not drawn)	0
CCCC(=O)NNC(=O)c1ccccc1C	65*
CCN1C(=O)/C(=C\c2ccc(-c3ccc([N+](=O)[O-])cc3)o2)SC1=S	7
NS(=O)(=O)c1cccc(NC(=O)c2cccs2)c1	0
CCOc1ccc(N(CC(=O)NC(C)C)S(=O)(=O)c2ccc(SC)cc2)cc1	1
COc1cccc(N2C(=O)C(=O)/C(=C(\O)c3ccccc3)C2c2ccc(OC)cc2OC)c1 (stereo not drawn)	10
COc1ccc(CN2CCN(C(=O)c3ccccc3OC)CC2)cc1OCc1ccccc1	17
COc1ccc([N+](=O)[O-])cc1NC(=O)c1ccc(N(C)C)cc1	1
Cc1cccc(C(=O)O)c1NC(=O)C(C)Oc1ccccc1 (stereo not drawn)	0
COc1cc2c(cc1OC)C(CC(=O)Nc1ccc(C)cc1C)=NC(C)(C)C2	53*
CCOC(=O)CP(=O)(c1ccccc1)c1ccccc1	6
COc1ccc(OC)c(CN2CCN(C(=O)c3ccc(OC)c(OC)c3)CC2)c1	-5
COc1ccc(N2C(=O)CC(N3CCN(C(c4ccccc4)c4ccc(Cl)cc4)CC3)C2=O)cc1 (stereo not drawn)	110*
COc1cc(OC)c(OC)cc1CN1CCN(C2CCCCC2)CC1	1
O=C(NCc1ccncc1)C(=O)Nc1nccs1	8
FC(F)(F)c1ccc2nnc(-c3cc(Br)ccc3OCc3ccccc3)n2c1	2
O=C(c1ccc(F)cc1)N1CCN(Cc2ccc(Cl)cc2)CC1	6
COc1ccc(C(=O)N2CCN(Cc3cc(OC)c(OC)c(OC)c3)CC2)cc1OC	-1
O=C1NC(=O)N(c2ccc(Cl)cc2)C(=O)/C1=C\C=C\c1ccco1	54*
CC(C)N(C(=O)c1ccc(-c2nc3ccccc3s2)cc1)C(C)C	0
COc1ccc(CN2CCN(C(=O)c3ccc([N+](=O)[O-])cc3)CC2)cc1OCc1ccccc1	72*
COc1cccc(CN2CCN(C(=O)c3cccc(F)c3)CC2)c1OC	7
CC1(C)CC(=O)C2=C(C1)Nc1ccccc1N(C(=O)c1ccccc1)C2c1ccc(C#N)cc1 (stereo not drawn)	16
CC1=C(C)C(O)N(C(C)(C)c2cc(Cl)cc(Cl)c2)C1=O (stereo not drawn)	-2
COc1cc(/C=N\n2c(C)nnc2C)cc(Br)c1O	-5
Cc1ccc(C2(c3ccc(C)cc3)CC2C(=O)Nc2ccccc2)cc1 (stereo not drawn)	6
CCn1cc(/C=C(/C#N)C(=O)Nc2ccc(Cl)cc2)c2ccccc21	-1
